{
  "source": "PubChem BioAssay (Tox21)",
  "note": "Results filed as inconclusive are left out. Where a call stands in place of a potency, no number is given. Unmarked numbers belong to inactive results. Calls of active or inactive are those of the source. Calls follow the shape of the full dose curve. Potency is read from the fitted curve at half-maximal effect.",
  "data": [
    {"target": "Retinoic acid receptor RXR-alpha (Homo sapiens) (UniProt P19793)", "sequence (P19793 whole entry, looked up)": "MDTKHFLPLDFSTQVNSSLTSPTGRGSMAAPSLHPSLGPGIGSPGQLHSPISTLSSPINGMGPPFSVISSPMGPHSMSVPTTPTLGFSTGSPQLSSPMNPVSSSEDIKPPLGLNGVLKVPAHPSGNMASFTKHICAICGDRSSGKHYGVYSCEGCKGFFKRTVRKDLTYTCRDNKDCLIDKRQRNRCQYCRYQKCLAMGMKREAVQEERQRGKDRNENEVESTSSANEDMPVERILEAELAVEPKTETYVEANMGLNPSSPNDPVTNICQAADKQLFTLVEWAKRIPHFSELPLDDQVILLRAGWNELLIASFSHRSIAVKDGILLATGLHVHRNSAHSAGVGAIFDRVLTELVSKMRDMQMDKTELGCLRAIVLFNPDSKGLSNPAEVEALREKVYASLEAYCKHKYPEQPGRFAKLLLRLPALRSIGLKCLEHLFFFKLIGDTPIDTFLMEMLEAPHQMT", "assay": "qHTS assay to identify small molecule agonists of the RXR signaling pathway (AID 1159527); also: nearly all actives have a fitted effect of over 35% in size", "settings": "HEK293T RXRa-UAS-bla, beta-lactamase ratio, 16 h; series mostly up to 76.8 µM", "from_the_text": "U.S. Tox21 Program National Center for Advancing Translational Sciences [NCATS] NIH Chemical Genomics Center [NCGC] U.S. Environmental Protection Agency [EPA] National Institutes of Environmental Health Sciences [NIEHS] National Toxicology Program [NTP] U.S. Food and Drug Administration [FDA] Tox21 Assay Overview: The Retinoid X receptor (RXR), a nuclear hormone receptor expressed in liver, spleen, placenta, epidermis, central nervous system. These receptors are able to form homo and heterodimers with other nuclear receptors and due to this heterodimerizing ability, RXR functions as master regulators producing diverse physiological effects. Three subtypes of RXR exist; alpha, beta and gamma. Retinoid X receptor alpha (RXR-alpha) has potential roles in metabolic signaling pathways, skin alopecia, dermal cysts, cardiac development, insulin sensitization etc. Therefore screening environmental chemicals on RXR-alpha signaling can be used for the studies focused on such therapeutic applications. For quantification of RXR-alpha ligands signaling, GeneBLAzer RXR alpha-UAS-bla HEK 293T (Life Technologies, Carlsbad, CA) cells containing a beta-lactamase reporter-gene under control of Retinoid X receptor-alpha response element were used to screen Tox21 10K library.\nTox21 Assay Protocol Summary: RXR-alpha HEK 293T cells were dispensed at 2,000 cells/6 uL of assay medium containing 2% charcoal-stripped FBS using a Multidrop Combi (ThermoFisher Scientific, Waltham, MA) dispenser. The assay was performed in black wall/clear-bottom 1536-well plates (Greiner Bio-One North America Inc. Monroe, NC). 9-cis retinoic acid was used as a positive control in the agonist mode screen. After the assay plates were incubated at 37 C and 5% CO2 for 5 hr, 23 nL of compounds dissolved in DMSO, positive controls or DMSO only were transferred to the assay plate by a Pintool station (Kalypsys, San Diego, CA). The assay plates were incubated at 37 C and 5% CO2 for 16 hr. One uL of LiveBLAzer B/G FRET substrate (Life Technologies) was added using a Flying Reagent Dispenser (Aurora Discovery, San Diego, CA) and the plates were incubated at room temperature for 2 hr. Fluorescence intensity (405 nm excitation, 460/530 nm emission) was measured using an Envision plate reader (PerkinElmer, Shelton, CT).", "values": [
      {"compound": "N#CC1(N)CCCCC1", "Potency": "inactive"},
      {"compound": "CC(C)CC(O)Cc1ccccc1", "note": "(stereo not given)", "Potency": "inactive"},
      {"compound": "CC(=O)OC1CCC(C(C)(C)C)CC1", "note": "(stereo not given)", "Potency": "inactive"},
      {"compound": "CC(=O)OC/C=C(/C)CCC=C(C)C", "Potency": "inactive"},
      {"compound": "CC1(C)CC(N)CC(C)(C)N1", "Potency": "inactive"},
      {"compound": "C=CC(C)(CCC=C(C)C)OC(=O)C(C)C", "note": "(stereo not given)", "Potency": "inactive"},
      {"compound": "Cc1cc(=O)oc2cc(O[C@@H]3SC[C@@H](O)[C@H](O)[C@H]3O)ccc12", "Potency": "inactive"},
      {"compound": "COC(=O)N/N=C/c1c[n+]([O-])c2ccccc2[n+]1[O-]", "Potency": "inactive"},
      {"compound": "CCCCCCC(O)CO", "note": "(stereo not given)", "Potency": "12.3 µM (active)"},
      {"compound": "CCCCCCCCS(=O)(=O)O", "Potency": "inactive"},
      {"compound": "CCO[Si](CC(C)C)(OCC)OCC", "Potency": "inactive"},
      {"compound": "O=C1CCCc2c(O)cccc21", "Potency": "inactive"},
      {"compound": "NC[C@H]1O[C@H](O[C@H]2[C@H](O)[C@@H](O[C@H]3O[C@H](CO)[C@@H](O)[C@H](N)[C@H]3O)[C@H](N)C[C@@H]2N)[C@H](N)[C@@H](O)[C@@H]1O", "activation": "4.18% [at 15.8 µM]"},
      {"compound": "CCCC[O][Al]([O]CCCC)[O]CCCC", "Potency": "inactive"},
      {"compound": "CC(CN1CC(=O)NC(=O)C1)N1CC(=O)NC(=O)C1", "note": "(stereo not given)", "Potency": "inactive"},
      {"compound": "COCc1nnc(-c2ccc[n+]([O-])c2)n1-c1c(Cl)c(Cl)cc2[nH]c(=O)c(=O)[nH]c12", "Potency": "inactive"},
      {"compound": "Cc1ccc(NC(N)=O)cc1", "Potency": "inactive"},
      {"compound": "CCCCCCCCCCCCCCBr", "Potency": "inactive"},
      {"compound": "C=CCCCCCCCCCCCCCC", "activation": "-0.752% [at 15.8 µM]"},
      {"compound": "CC12CCCC=C1C(=O)OC2=O", "note": "(stereo not given)", "Potency": "inactive"},
      {"compound": "Cc1ccc(N)nc1", "Potency": "inactive"},
      {"compound": "O=C(O)P(=O)(O)O", "Potency": "inactive"},
      {"compound": "CC(C)(O)c1ccc(C(C)(C)O)cc1", "Potency": "inactive"},
      {"compound": "C[C@@H]1CC[C@@]2(OC1)O[C@H]1C[C@H]3[C@@H]4CC[C@H]5C[C@@H](O)CC[C@]5(C)[C@H]4CC(=O)[C@]3(C)[C@H]1[C@@H]2C", "activation": "2.2% [at 6.98 µM]"},
      {"compound": "N#Cc1ccccc1C#N", "Potency": "inactive"},
      {"compound": "O=C(O)COc1ccc2ccccc2c1", "Potency": "inactive"},
      {"compound": "CCOCCOCCOC(C)=O", "Potency": "inactive"},
      {"compound": "CC(C)(C)C(=O)CC(=O)C(C)(C)C", "Potency": "inactive"},
      {"compound": "COc1cc2nc(N3CCN(C(=O)C4CCCO4)CC3)nc(N)c2cc1OC", "note": "(stereo not given)", "Potency": "inactive"},
      {"compound": "Nc1ccc(C(=O)NCC(=O)O)cc1", "Potency": "inactive"},
      {"compound": "CC(C)C(=O)Nc1cccc(C2CN3CCSC3=N2)c1", "note": "(stereo not given)", "Potency": "inactive"},
      {"compound": "CCOC(=O)[C@H](CCc1ccccc1)N[C@H]1CS[C@H](c2cccs2)CN(CC(=O)O)C1=O", "Potency": "inactive"},
      {"compound": "COC(=O)/C=C(\\C)CCC=C(C)C", "Potency": "inactive"},
      {"compound": "CN1CCN(C(=O)C2CCCCC2)CC1", "Potency": "inactive"},
      {"compound": "O=P(O)(O)C(O)(Cc1cccnc1)P(=O)(O)O", "Potency": "inactive"},
      {"compound": "O=C[C@@H](O)[C@H](O)[C@H](O)CO", "Potency": "inactive"},
      {"compound": "CN(C)CCc1c[nH]c2ccc(C[C@H]3COC(=O)N3)cc12", "Potency": "inactive"},
      {"compound": "CCCCCCCCCCCC(C)=O", "Potency": "inactive"},
      {"compound": "CC(CC(=O)Cl)CC(C)(C)C", "note": "(stereo not given)", "Potency": "inactive"},
      {"compound": "CC(C)(C)OC=O", "Potency": "inactive"}
    ]}
  ]
}
